The target of experiment [1] is Thyrotropin-releasing hormone receptor (Homo sapiens) (UniProt P34981). Briefly: qHTS assay to identify small molecule agonists of the thyrotropin-releasing hormone receptor (TRHR) signaling pathway (AID 1346891; calls by dose curve;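 also: HEK293 cells expressing TRHR with calcium dye readout; series mostly up to about 58 µM; % is scaled to controls: 0 for no effect and ±100 for the full control effect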). In short, it runs like this:
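Cells: TRHR-Hek293, seeded and incubated 18 h. Dye loading: 2 h at 37 °C. Compound added from DMSO stock by pin tool. Read-out: kinetic calcium fluorescence over 3 min.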
For orientation: Quantitative high-throughput screening tests each substance at several concentrations.

Experiment [2] in a line: Human pregnane X receptor (PXR) small molecule agonists, qHTS cell viability counter screen (AID 1346977). Also: nearly all actives have a fitted effect of over 50% in size. Also: potency is read from the fitted curve at half-maximal effect. In short, it runs like this:
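Cytotoxicity counter screen run in the same wells as the PXR luciferase assay, using PXR-Luc HepG2 cells in charcoal-stripped serum medium. Viability: CellTiter-Fluor fluorescence after 24hr compound treatment.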

Experiment [3] is described as follows: Caspase-3/7 induction in HepG2 cells by small molecules, qHTS assay (AID 1346978). Also: % is scaled to controls: 0 for no effect and ±100 for the full control effect; nearly all actives have a fitted effect of over 15% in size. The method, boiled down: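 Wild-type HepG2 cells (2,000/well) were settled 5 h at 37 C, 5% CO2, then exposed to compounds in DMSO for 17 h. Caspase-3/7 activity was read by luminescence 30 min after adding Caspase-Glo 3/7 reagent at room temperature.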
The nature of experiment [4]: Caspase-3/7 induction in CHO-K1 cells by small molecules, qHTS cell viability counter screen (AID 1346979). Also: nearly all actives have a fitted effect of over 35% in size. Also: potency is read from the fitted curve at half-maximal effect. In short, it runs like this:
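Cytotoxicity counter screen run in parallel with the caspase-3/7 assay: CHO-K1 cells, 16hr compound treatment at 37C, then CellTiter-Fluor for 1hr before fluorescence reading.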

Experiment [5] in a line: Caspase-3/7 induction in CHO-K1 cells by small molecules, qHTS assay (AID 1346980). Also: % is scaled to controls: 0 for no effect and ±100 for the full control effect; nearly all actives have a fitted effect of over 15% in size. In short, it runs like this:
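Wild-type cells were seeded at 1,500 per well and settled 5 hr at 37 C, 5% CO2, then exposed to DMSO-dissolved compounds for 17 hr. Caspase-Glo 3/7 reagent was added, and luminescence was read after 30min at room temperature.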

Experiment [6] can be described thus: Caspase-3/7 induction in HepG2 cells by small molecules, qHTS cell viability counter screen (AID 1346981). Also: nearly all actives have a fitted effect of over 30% in size. Also: potency is read from the fitted curve at half-maximal effect. The method, boiled down: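 After a 5-hr attachment period at 37 C and 5% CO2, wild-type HepG2 cells received compounds in DMSO. Sixteen hours later CellTiter-Fluor was dispensed and the fluorescent signal quantified after a further hour.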
Experiment [7] deals with Nuclear receptor subfamily 1 group I member 2 (Homo sapiens) (UniProt O75469). Nature of the experiment: Human pregnane X receptor (PXR) small molecule agonists, qHTS assay (AID 1346982). Also: nearly all actives have a fitted effect of over 35% in size. Also: potency is read from the fitted curve at half-maximal effect. As to activation: % is scaled to controls: 0 for no effect and ±100 for the full control effect. The method, boiled down:
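Tox21 qHTS; PXR-Luc HepG2; compounds pinned from DMSO; 24 hr, 37 C; ONE-Glo luciferase detection, 30 min room temperature.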

In experiment [8] the target is Acetylcholinesterase (Homo sapiens) (UniProt P22303). Briefly: Acetylcholinesterase (AChE) small molecule antagonists: colormetric cell-based qHTS assay (AID 1347395; calls by dose curve; also: nearly all actives have a fitted effect of over 30% in size; also: potency is read from the fitted curve at half-maximal effect). The method, boiled down:
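Cells (SH-SY5Y, 2,000 per well) are seeded and left overnight at 37 C. Compound is added for 30 min, then DTNB and acetylthiocholine for a further 90 min at 37 C before absorbance-based thiocholine detection.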

For experiment [9] the target is unchanged. Nature of the experiment: Acetylcholinesterase (AChE) small molecule antagonists: enzyme-based qHTS assay (AID 1347397; calls by dose curve; also: % is scaled to controls: 0 for no effect and ±100 for the full control effect; nearly all actives have a fitted effect of over 55% in size). To be noted: Potency: AChE enzyme activity inhibition; outcome: AChE enzyme activity inhibition. The method, boiled down: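 Tox21 library chemicals are tested in qHTS format against recombinant human AChE. The enzyme, dispensed at 50 mU/mL, sits with compound for 30 min at room temperature. A DTNB–acetylthiocholine cocktail follows, and colour is read after 10 min.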

Experiment [10] has the same target. Nature of the experiment: Acetylcholinesterase (AChE) small molecule antagonists: fluorescence cell-based qHTS assay (AID 1347398; calls by dose curve; also: % is scaled to controls: 0 for no effect and ±100 for the full control effect; nearly all actives have a fitted effect of over 50% in size). Particulars: Potency: AChE activity; outcome: AChE activity. The method, boiled down:
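Cellular AChE inhibition: SH-SY5Y cells treated with test chemical for 30 min at 37 C, then acetylthiocholine hydrolysis followed over 40 min at room temperature via thiocholine-reactive Thiolite Green fluorescence (490/520 nm).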

For experiment [11] the target is unchanged. Briefly: Acetylcholinesterase (AChE) small molecule antagonists: enzyme-based qHTS assay with human liver microsomes (AID 1347399; calls by dose curve; also: % is scaled to controls: 0 for no effect and ±100 for the full control effect; nearly all actives have a fitted effect of over 60% in size). To be noted: Potency: qHTS inhibition; outcome: qHTS inhibition. The method, boiled down:
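Recombinant human AChE (50 mU/mL in the enzyme mix) and human liver microsomes (0.25 mg/mL final) were preincubated with compound and NADPH (0.25 mg/mL final) for 30 min at 37 C. Acetylthiocholine/DTNB was then added; thiocholine was read colorimetrically after 10 min at room temperature.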

Experiment [12] has as its target Cytochrome P450 2C19 (Homo sapiens) (UniProt P33261). Briefly: Cytochrome P450 Family 2 Subfamily C Member 19 (CYP2C19) small molecule antagonists: luciferase reporter qHTS assay (AID 1671197). Also: nearly all actives have a fitted effect of over 65% in size. Also: potency is read from the fitted curve at half-maximal effect. The method, boiled down:
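CYP2C19 P450-Glo, 1536-well qHTS. Cpd + enzyme/proluciferin substrate 10 min RT; + NADPH regen, 37C 1 h; stop with luciferin detection reagent, 20 min RT, luminescence (RLU). Pos ctrl ketoconazole.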
(In a reporter assay the amount or activity of a reporter protein is the signal.)

In experiment [13] the target is Cytochrome P450 2C9 (Homo sapiens) (UniProt P11712). Nature of the experiment: Cytochrome P450 Family 2 Subfamily C Member 9 (CYP2C9) small molecule antagonists: luciferase reporter qHTS assay (AID 1671198). Also: nearly all actives have a fitted effect of over 50% in size. Also: potency is read from the fitted curve at half-maximal effect. The method, boiled down:
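CYP2C9 activity was measured with a P450-Glo proluciferin substrate. Enzyme–substrate mix was held with compound for 10 min at room temperature, then NADPH regeneration solution was added for 1 h at 37C. Luciferin product was read as luminescence.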

Experiment [14] addresses Voltage-gated inwardly rectifying potassium channel KCNH2 (Homo sapiens) (UniProt Q12809). Nature of the experiment: Human Ether-a-go-go-Related Gene (hERG) channel small molecule antagonists: fluorescence cell-based qHTS assay (AID 1671200). Also: nearly all actives have a fitted effect of over 50% in size. Also: potency is read from the fitted curve at half-maximal effect. The method, boiled down: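 Fluorescence at 540 nm emission (480 nm excitation) was recorded kinetically for 2 min at 1-second intervals once the thallium-containing stimulus reached cells previously loaded with FluxOR II dye.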

Experiment [15] deals with Cytochrome P450 3A4 (Homo sapiens) (UniProt P08684). Briefly: Cytochrome P450 Family 3 Subfamily A Member 4 (CYP3A4) small molecule antagonists: luciferase reporter qHTS assay (AID 1671201). Also: nearly all actives have a fitted effect of over 50% in size. Also: potency is read from the fitted curve at half-maximal effect. In short, it runs like this:
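qHTS, 1536-well. CYP3A4 + proluciferin substrate, cpd 10 min RT → NADPH regen 1 h RT → detection reagent 20 min → luminescence (RLU). Ketoconazole positive control.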

Experiment [16] deals with Nuclear receptor subfamily 1 group I member 2 (Rattus norvegicus) (UniProt Q9R1A7). Briefly: Rat pregnane X receptor (rPXR) activation by small molecules, qHTS assay (AID 1346983). Also: % is scaled to controls: 0 for no effect and ±100 for the full control effect; nearly all actives have a fitted effect of over 20% in size. To be noted: rPXR luciferase reporter cells, One-Glo luminescence, 24 h; stronger effect = higher value. The method, boiled down: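 Cell-based rPXR luciferase reporter assay, 2,000 cells per well, rested 5hr at 37 C before compound addition in DMSO, then 24 hr at 37 C. One-Glo reagent was added and luminescence read after 30 min at room temperature.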

In experiment [17] the target is Nuclear receptor subfamily 1 group I member 2 (Homo sapiens) (UniProt O75469). Nature of the experiment: Human pregnane X receptor (PXR) activation by small molecules, qHTS assay (AID 1346985). Also: % is scaled to controls: 0 for no effect and ±100 for the full control effect; nearly all actives have a fitted effect of over 40% in size. The method, boiled down: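 DPX-2 cells (HepG2 co-transfected with a PXR response element and a CYP3A4-promoter luciferase construct) were seeded at 2,000 per well, rested 5 hr at 37C, then exposed to DMSO-dissolved compounds for 24 hr. Activation was read as luciferase luminescence.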

The target in experiment [18] is Cytochrome P450 2D6 (Homo sapiens) (UniProt P10635). Nature of the experiment: Cytochrome P450 Family 2 Subfamily D Member 6 (CYP2D6) small molecule antagonists: luciferase reporter qHTS assay (AID 1671196). In short, it runs like this:
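Room-temperature luminescent CYP2D6 activity assay: compound preincubated 10 min with enzyme–substrate mix, NADPH-initiated reaction 1 h, detection reagent 20 min before reading.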

In experiment [19] the target is Cytochrome P450 1A2 (Homo sapiens) (UniProt P05177). Nature of the experiment: Cytochrome P450 Family 1 Subfamily A Member 2 (CYP1A2) small molecule antagonists: luciferase reporter qHTS assay (AID 1671199). Also: nearly all actives have a fitted effect of over 50% in size. Also: potency is read from the fitted curve at half-maximal effect. The method, boiled down: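 Room-temperature CYP1A2 reaction with proluciferin substrate: compounds added from DMSO, 10 min preincubation, NADPH regeneration for 1 h. Luciferin detection reagent then added; luminescence recorded as RLU.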

Each structure is given as a SMILES string. Several values for one entry are separate records, joined by “and”; a condition that tells them apart may be missing. Equal values may be shown once. Inconclusive results are not listed. Some structures have more than one record in an assay (separate samples or runs), and their calls can disagree. Activity calls are given as the source filed them. Unless noted, calls follow the shape of the dose curve; as a rule, active = well fitted curve in the direction sought with a large enough effect in the repeat runs; inconclusive = weak or mixed curves; inactive = no such curve, though single readings can be large; an effect the other way counts as inactive or inconclusive.

Our source for the outcome, Potency and max activation values is PubChem BioAssay (Tox21).

Sequence of Cytochrome P450 3A4 (Homo sapiens) (P08684 whole entry, looked up): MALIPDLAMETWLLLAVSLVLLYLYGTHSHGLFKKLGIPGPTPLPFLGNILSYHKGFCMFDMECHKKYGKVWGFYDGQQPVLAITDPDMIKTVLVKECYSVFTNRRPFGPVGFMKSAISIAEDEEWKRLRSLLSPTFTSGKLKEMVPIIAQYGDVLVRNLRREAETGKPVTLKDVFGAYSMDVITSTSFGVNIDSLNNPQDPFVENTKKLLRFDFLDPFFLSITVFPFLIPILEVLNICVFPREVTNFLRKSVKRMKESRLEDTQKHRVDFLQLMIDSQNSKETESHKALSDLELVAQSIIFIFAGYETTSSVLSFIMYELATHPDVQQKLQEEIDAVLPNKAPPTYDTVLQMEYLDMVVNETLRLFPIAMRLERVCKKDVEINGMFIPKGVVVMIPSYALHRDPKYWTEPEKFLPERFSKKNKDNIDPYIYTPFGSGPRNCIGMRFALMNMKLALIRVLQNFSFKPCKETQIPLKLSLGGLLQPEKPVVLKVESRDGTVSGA
Sequence of Nuclear receptor subfamily 1 group I member 2 (Homo sapiens) (O75469 whole entry, looked up): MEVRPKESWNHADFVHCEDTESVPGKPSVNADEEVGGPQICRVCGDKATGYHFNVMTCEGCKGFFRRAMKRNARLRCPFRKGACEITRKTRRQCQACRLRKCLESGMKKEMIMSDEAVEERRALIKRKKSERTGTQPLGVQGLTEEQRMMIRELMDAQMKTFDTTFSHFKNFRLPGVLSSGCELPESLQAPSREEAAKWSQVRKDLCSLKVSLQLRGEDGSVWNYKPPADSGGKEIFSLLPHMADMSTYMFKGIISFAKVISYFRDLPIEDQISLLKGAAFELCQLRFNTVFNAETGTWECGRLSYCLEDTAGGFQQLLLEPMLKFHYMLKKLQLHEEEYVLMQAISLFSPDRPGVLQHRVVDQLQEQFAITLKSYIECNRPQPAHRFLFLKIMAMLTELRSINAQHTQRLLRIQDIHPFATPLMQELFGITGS
Sequence of Cytochrome P450 1A2 (Homo sapiens) (P05177 whole entry, looked up): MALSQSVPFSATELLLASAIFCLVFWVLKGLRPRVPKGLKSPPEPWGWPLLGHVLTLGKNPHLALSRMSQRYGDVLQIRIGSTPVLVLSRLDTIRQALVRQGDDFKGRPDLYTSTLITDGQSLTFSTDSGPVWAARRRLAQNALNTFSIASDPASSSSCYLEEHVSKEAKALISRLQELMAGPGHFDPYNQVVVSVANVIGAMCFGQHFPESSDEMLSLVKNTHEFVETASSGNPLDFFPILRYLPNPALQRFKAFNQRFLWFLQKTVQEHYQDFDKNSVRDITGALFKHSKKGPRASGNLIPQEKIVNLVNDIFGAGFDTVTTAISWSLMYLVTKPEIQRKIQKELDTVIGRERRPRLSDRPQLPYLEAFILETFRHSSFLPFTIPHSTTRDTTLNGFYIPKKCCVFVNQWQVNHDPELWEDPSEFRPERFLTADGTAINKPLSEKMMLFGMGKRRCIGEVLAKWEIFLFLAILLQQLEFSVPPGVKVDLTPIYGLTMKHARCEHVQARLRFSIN
Sequence of Voltage-gated inwardly rectifying potassium channel KCNH2 (Homo sapiens) (Q12809 whole entry, looked up): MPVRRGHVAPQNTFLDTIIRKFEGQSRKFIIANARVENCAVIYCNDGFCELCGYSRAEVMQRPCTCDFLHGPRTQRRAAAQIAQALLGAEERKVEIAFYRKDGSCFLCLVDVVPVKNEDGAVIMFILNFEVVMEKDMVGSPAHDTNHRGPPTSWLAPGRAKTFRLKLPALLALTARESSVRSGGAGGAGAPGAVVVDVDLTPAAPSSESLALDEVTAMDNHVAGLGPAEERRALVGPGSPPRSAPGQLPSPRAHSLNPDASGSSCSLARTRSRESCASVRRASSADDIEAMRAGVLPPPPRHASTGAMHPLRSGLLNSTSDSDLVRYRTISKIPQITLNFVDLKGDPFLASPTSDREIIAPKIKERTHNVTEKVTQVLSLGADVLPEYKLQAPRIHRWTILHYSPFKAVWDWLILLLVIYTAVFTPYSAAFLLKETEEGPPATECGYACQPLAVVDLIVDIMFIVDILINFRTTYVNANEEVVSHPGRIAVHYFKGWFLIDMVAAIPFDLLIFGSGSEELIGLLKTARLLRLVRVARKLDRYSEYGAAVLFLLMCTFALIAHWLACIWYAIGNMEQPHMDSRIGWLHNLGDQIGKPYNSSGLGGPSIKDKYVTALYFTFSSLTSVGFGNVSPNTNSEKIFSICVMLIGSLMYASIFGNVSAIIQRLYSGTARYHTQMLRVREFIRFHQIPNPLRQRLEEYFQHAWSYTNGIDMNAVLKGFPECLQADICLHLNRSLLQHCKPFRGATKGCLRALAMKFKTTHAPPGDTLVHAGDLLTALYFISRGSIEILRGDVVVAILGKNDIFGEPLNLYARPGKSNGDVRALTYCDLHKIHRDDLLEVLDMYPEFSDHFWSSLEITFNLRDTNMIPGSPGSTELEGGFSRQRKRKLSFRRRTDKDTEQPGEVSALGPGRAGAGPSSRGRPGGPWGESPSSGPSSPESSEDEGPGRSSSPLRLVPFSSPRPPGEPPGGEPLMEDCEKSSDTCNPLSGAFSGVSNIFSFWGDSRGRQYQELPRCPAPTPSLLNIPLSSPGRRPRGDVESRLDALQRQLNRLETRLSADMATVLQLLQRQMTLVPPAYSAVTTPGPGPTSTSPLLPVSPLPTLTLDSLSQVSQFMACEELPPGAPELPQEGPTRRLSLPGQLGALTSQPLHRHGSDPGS
Sequence of Acetylcholinesterase (Homo sapiens) (P22303 whole entry, looked up): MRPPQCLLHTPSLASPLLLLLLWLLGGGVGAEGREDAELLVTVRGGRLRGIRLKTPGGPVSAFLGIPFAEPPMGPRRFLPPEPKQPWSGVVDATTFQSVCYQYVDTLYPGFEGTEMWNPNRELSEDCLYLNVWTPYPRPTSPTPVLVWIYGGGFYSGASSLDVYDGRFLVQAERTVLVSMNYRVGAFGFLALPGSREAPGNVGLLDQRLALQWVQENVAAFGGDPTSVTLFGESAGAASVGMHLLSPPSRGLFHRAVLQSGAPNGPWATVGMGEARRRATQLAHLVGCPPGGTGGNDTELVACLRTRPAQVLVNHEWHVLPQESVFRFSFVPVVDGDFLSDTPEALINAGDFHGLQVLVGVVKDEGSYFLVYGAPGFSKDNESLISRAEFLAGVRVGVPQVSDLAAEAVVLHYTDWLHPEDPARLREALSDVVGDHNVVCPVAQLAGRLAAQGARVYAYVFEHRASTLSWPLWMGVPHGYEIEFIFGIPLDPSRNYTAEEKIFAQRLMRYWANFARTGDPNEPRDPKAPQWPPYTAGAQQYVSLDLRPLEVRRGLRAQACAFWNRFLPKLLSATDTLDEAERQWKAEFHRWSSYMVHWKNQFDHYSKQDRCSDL
Sequence of Thyrotropin-releasing hormone receptor (Homo sapiens) (P34981 whole entry, looked up): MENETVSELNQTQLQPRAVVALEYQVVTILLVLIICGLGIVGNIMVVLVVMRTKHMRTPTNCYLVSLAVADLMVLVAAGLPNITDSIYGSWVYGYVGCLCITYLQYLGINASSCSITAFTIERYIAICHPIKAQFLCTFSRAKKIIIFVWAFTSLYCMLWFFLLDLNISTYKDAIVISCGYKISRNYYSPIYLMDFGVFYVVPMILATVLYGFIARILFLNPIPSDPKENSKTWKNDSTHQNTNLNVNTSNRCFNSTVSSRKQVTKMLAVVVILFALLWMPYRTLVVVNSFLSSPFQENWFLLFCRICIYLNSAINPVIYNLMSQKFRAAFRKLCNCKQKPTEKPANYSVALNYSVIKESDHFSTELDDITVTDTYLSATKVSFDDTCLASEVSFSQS
Sequence of Cytochrome P450 2C9 (Homo sapiens) (P11712 whole entry, looked up): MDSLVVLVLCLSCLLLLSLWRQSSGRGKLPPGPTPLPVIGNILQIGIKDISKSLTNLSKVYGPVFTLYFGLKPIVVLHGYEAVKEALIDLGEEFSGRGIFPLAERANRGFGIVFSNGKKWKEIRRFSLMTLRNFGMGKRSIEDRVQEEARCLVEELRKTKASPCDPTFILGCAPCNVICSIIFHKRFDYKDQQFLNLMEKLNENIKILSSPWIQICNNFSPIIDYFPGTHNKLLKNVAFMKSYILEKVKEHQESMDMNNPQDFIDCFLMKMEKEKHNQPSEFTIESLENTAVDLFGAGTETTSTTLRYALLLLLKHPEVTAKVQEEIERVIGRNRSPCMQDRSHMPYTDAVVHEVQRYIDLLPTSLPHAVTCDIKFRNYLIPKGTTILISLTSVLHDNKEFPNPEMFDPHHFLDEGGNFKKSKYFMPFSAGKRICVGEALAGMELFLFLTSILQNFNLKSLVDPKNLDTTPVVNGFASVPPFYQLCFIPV
Sequence of Cytochrome P450 2C19 (Homo sapiens) (P33261 whole entry, looked up): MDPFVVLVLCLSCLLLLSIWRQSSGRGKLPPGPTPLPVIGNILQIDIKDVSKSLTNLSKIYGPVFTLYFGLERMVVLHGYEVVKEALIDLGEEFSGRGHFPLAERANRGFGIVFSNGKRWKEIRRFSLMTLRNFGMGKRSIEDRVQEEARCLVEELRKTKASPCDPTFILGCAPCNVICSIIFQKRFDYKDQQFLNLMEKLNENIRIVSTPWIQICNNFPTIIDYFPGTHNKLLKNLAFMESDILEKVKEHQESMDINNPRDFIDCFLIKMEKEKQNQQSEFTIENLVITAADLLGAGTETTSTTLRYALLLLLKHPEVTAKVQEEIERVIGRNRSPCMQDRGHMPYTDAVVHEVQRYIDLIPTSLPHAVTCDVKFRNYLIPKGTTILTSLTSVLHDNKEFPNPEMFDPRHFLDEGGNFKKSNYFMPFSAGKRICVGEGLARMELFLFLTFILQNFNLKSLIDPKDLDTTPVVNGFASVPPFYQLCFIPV

Take `CS(=O)(=O)Cl`: the molecule was called inactive in experiment [1], in [3] and in experiment [5]. Also, the Potency entry in [2], in [4], in [6], in [7], in experiment [8] and in experiment [9] was “inactive” each time. For the same molecule, the Potency entry in experiment [10], in experiment [11], in [12], in experiment [13], in experiment [14] and in [15] was “inactive” in each case.
For the molecule `CCCCOC(C)=O`, the result in experiment [1], in experiment [3] and in experiment [5] was inactive. Besides, the Potency entry in [2], in [4], in experiment [6], in experiment [7], in experiment [8] and in experiment [9] was “inactive” in each case. Besides, the Potency result in [10], in experiment [11], in experiment [12], in [13], in experiment [14] and in [15] was “inactive” in each case.
In the case of `CCN[C@H](C)Cc1cccc(C(F)(F)F)c1`, the molecule was called inactive in [1], in [3] and in experiment [5]. Also, the Potency result in experiment [2], in [4], in experiment [6], in experiment [7], in experiment [8] and in [9] was “inactive” in each case. Further, the Potency entry in experiment [10], in experiment [11], in [12], in experiment [13], in experiment [14] and in experiment [15] was “inactive” in each case.
`O=C1C2CC=CCC2C(=O)N1SC(Cl)(Cl)Cl` (centres undefined): the molecule was classed as inactive in experiment [1], in [3] and in experiment [5]. Moreover, the Potency result was “inactive and 21.3 µM (active)” in experiment [2]; 68.3 µM (active) and 12 µM (active) in experiment [4]; “inactive and 60.1 µM (active)” in [6]; 78.3 µM (active) in experiment [18]; 39.8 µM (active) and 8.79 µM (active) in [12]; 31.6 µM (active) and 4.94 µM (active) in [13]. The Potency in experiment [19] was 31.6 µM (active) and 22.1 µM (active); in experiment [14] it was “inactive and 48.2 µM (active)”. For the same molecule, the Potency entry in experiment [7], in experiment [17], in experiment [8], in experiment [9], in [10] and in experiment [11] was “inactive” throughout. The Potency entry in experiment [15] is “inactive”. The max activation in experiment [16] was -17% (inactive).
With `ClCCCCCCCl`, the call in experiment [1], in experiment [3] and in experiment [5] was inactive. Besides, the Potency entry in experiment [2], in experiment [4], in [6], in [7], in experiment [8] and in experiment [9] was “inactive” each time. The Potency result in experiment [10], in [11], in experiment [13], in experiment [14] and in [15] was “inactive” each time. The Potency is 39.9 µM (active) in experiment [12] and 35.6 µM (active) in [19].
With `CCOC(=O)COc1ccc(Cl)cc1Cl`, the molecule was classed as inactive in experiment [1], in experiment [3] and in experiment [5]. Besides, the Potency entry in [2], in experiment [4], in [6], in experiment [7], in experiment [8] and in experiment [9] was “inactive” in each case. Further, the Potency entry in [10], in experiment [14] and in experiment [15] was “inactive” each time. The Potency is 22.4 µM (active) in experiment [12] and 31.7 µM (active) in [19].
Consider `CCCN1CCC[C@@H]2Cc3[nH]ncc3C[C@H]21`, for which the result in experiment [1], in experiment [3] and in experiment [5] was inactive. Further, the Potency entry in experiment [2], in experiment [4], in experiment [6], in experiment [7], in experiment [11] and in [12] was “inactive” each time. Further, the Potency entry in experiment [13], in experiment [19], in experiment [14] and in [15] was “inactive” throughout. Also, the Potency in experiment [8] was 27.5 µM (active); in experiment [18], 30.9 µM (active).
On to `CCNP(=S)(OC)O/C(C)=C/C(=O)OC(C)C` (centres undefined), for which the molecule was called inactive in experiment [1], in experiment [3] and in experiment [5]. Moreover, the Potency result in [2], in [4], in experiment [6], in experiment [9], in [10] and in [11] was “inactive” throughout. For the same molecule, the Potency in experiment [7] is 9.69 µM (active); in experiment [18], 31.7 µM (active); in experiment [12] it was 0.0894 µM (active); in experiment [13], 633 nM (active); in experiment [19] it was 2.52 µM (active); in experiment [15], 1.26 µM (active).
